Screens (PubChem)
A selection: hits, their analogues and other compounds. The true share with any hit is near 4.8%.
PfHsp90 yeast 2 – inhibits growth of yeast expressing Plasmodium falciparum Hsp90 | S. cerevisiae expressing PfHsp90, BacTiter-Glo ATP, 48 h; yeast lacking PDR1 and PDR3 efflux regulators | inhibition, % at 9.4 µM | hit rate 0.32% among 310,000 | AID 504621;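 active = every replicate shows inhibition above about 80%, whatever the replicate mean, limit read from the data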
NALP1 yeast inh – NALP1 inhibition | S. cerevisiae NALP1/ASC/caspase-1 growth, X-gal OD620, 72 h | inhibition, % at 10 µM | hit rate 0.61% among 280,000; in the data active = inhibition mostly above about 24%, no sharp cut-off; inactive = mostly below about 32%
SKKanGAS inh – blocks kanamycin growth of S. pyogenes SKKanGAS strain; hit rate 1.3% among 300,000; inhibition, % at 7.5 µM; BacTiter-Glo, 6 h;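 active = mean replicate score, as percent of positive control median, at least 50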;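 note: strain carries kanamycin resistance gene driven by streptokinase promoter and grows in 40 µg/ml kanamycin; loss of luminescence reflects streptokinase promoter inhibition or plain growth inhibition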
TIM10 inh – inhibits growth of TIM10 yeast strain; inhibition, % at 10 µM; S. cerevisiae TIM10 strain growth, BacTiter-Glo luminescence, 24 h; hit rate 1.4% among 330,000; AID 463195;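 active = inhibition of 40% or more at the single tested concentration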;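 note: wild-type TIM10 isogenic control strain grown at permissive 25 °C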
tim10-1 inh – inhibits growth of tim10-1 mutant yeast. inhibition, % at 20 µM. S. cerevisiae tim10-1 ts strain growth, BacTiter-Glo, 24 h. hit rate 2.2% among 330,000. AID 463190;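 active = inhibition of at least 40%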;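 note: mutant grown at 25 °C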
tim23-1 inh – inhibits growth of tim23-1 mutant yeast; inhibition, % at 20 µM; hit rate 1.3% among 330,000; S. cerevisiae tim23-1 growth, BacTiter-Glo luminescence, 24 h; AID 463212;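 active = growth inhibition of the mutant yeast at or above 50%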;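 note: temperature-sensitive mutant grown at 25 °C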
tim10-1 confirm – confirmation of tim10-1 mutant yeast growth inhibitors; shares compounds with tim10-1 inh; S. cerevisiae tim10-1 ts strain growth, BacTiter-Glo, 24 h; inhibition, % at 20 µM; hit rate 56% among 7,400;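 active = inhibition of yeast growth at or above a set limit in either of two repeat tests at 20 µM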;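 note: tim10-1 mutant grown at permissive 25 °C to find synthetic lethal compounds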
A number is an active result.

What do the screens show for `O=C(CSC(=S)N1CCOCC1)Nc1nc(-c2ccccc2)c(-c2ccccc2)o1`?
NALP1 yeast inh: inactive; SKKanGAS inh: inactive; TIM10 inh: inactive; tim10-1 inh: inactive; tim23-1 inh: inactive

What do the screens show for `CCCOC(=O)c1ccc(Oc2c(-c3ccc(O)cc3O)n[nH]c2C)cc1`?
PfHsp90 yeast 2: inactive; NALP1 yeast inh: inactive; SKKanGAS inh: 55; TIM10 inh: inactive; tim10-1 inh: 55; tim23-1 inh: inactive; tim10-1 confirm: inactive

Results for CC1(c2ccc(Cl)cc2)NC(=O)N(CN2CCOCC2)C1=O (stereo not given) ?
PfHsp90 yeast 2: inactive; NALP1 yeast inh: inactive; SKKanGAS inh: inactive; TIM10 inh: inactive; tim10-1 inh: inactive; tim23-1 inh: inactive

What do the screens show for `O=C(CCN1C(=O)/C(=C/c2ccccc2)SC1=S)N1CCCCCC1`?
PfHsp90 yeast 2: inactive; NALP1 yeast inh: inactive; SKKanGAS inh: inactive; TIM10 inh: inactive; tim10-1 inh: 44; tim23-1 inh: inactive; tim10-1 confirm: 36

What do the screens show for `Nc1nnc(-c2ccccc2)c(-c2ccccc2)n1`?
PfHsp90 yeast 2: inactive; NALP1 yeast inh: inactive; SKKanGAS inh: inactive; TIM10 inh: inactive; tim10-1 inh: 41; tim23-1 inh: inactive; tim10-1 confirm: inactive

How did CCOc1ccccc1-c1nc(CN2CCN(C(=O)c3ccco3)CC2)c(C)o1 do in these assays?
PfHsp90 yeast 2: inactive; NALP1 yeast inh: inactive; SKKanGAS inh: inactive; TIM10 inh: inactive; tim10-1 inh: 40.8; tim23-1 inh: inactive; tim10-1 confirm: inactive

Results for Cc1ccc2c(C)c(C(=O)N3CCN(Cc4ccc5c(c4)OCO5)CC3)oc2c1C ?
PfHsp90 yeast 2: inactive; NALP1 yeast inh: inactive; SKKanGAS inh: inactive; TIM10 inh: inactive; tim10-1 inh: 47; tim23-1 inh: inactive; tim10-1 confirm: inactive

How did N#CC(C#N)=Cc1cc2ccccc2nc1N1CCOCC1 do in these assays?
PfHsp90 yeast 2: inactive; NALP1 yeast inh: inactive; SKKanGAS inh: inactive; TIM10 inh: inactive; tim10-1 inh: 44; tim23-1 inh: inactive; tim10-1 confirm: inactive

What do the screens show for `CCNC(=S)Nc1scc(-c2ccccc2)c1C(=O)OCC`?
PfHsp90 yeast 2: inactive; NALP1 yeast inh: inactive; SKKanGAS inh: inactive; TIM10 inh: inactive; tim10-1 inh: 41; tim23-1 inh: inactive; tim10-1 confirm: inactive

What do the screens show for `COc1ccc(S(=O)(=O)N2CCN(Cc3ccccc3)CC2)cc1`?
PfHsp90 yeast 2: inactive; NALP1 yeast inh: inactive; SKKanGAS inh: inactive; TIM10 inh: inactive; tim10-1 inh: 47.5; tim23-1 inh: inactive; tim10-1 confirm: inactive

How did COc1ccc(C(C)NC(=O)c2ccccc2Cl)cc1OC (stereo not given) do in these assays?
PfHsp90 yeast 2: inactive; NALP1 yeast inh: inactive; SKKanGAS inh: inactive; TIM10 inh: inactive; tim10-1 inh: inactive; tim23-1 inh: inactive

Results for CC(C)n1c(-c2ccco2)csc1=Nc1cccnc1 ?
PfHsp90 yeast 2: inactive; NALP1 yeast inh: inactive; SKKanGAS inh: inactive; TIM10 inh: inactive; tim10-1 inh: 49; tim23-1 inh: inactive; tim10-1 confirm: 32

Results for COc1ccc(S(=O)(=O)NC2CC2)cc1-n1cnnn1 ?
PfHsp90 yeast 2: inactive; NALP1 yeast inh: inactive; SKKanGAS inh: inactive; TIM10 inh: inactive; tim10-1 inh: inactive; tim23-1 inh: inactive

Results for COc1ccc(CCNS(=O)(=O)c2ccc(-n3cnnn3)c(OC)c2)cc1OC ?
PfHsp90 yeast 2: inactive; NALP1 yeast inh: inactive; SKKanGAS inh: inactive; TIM10 inh: inactive; tim10-1 inh: inactive; tim23-1 inh: inactive

Results for Cc1nn(Cc2c(Cl)cccc2Cl)c(C)c1NC(=O)c1sc2ccccc2c1Cl ?
PfHsp90 yeast 2: inactive; NALP1 yeast inh: inactive; SKKanGAS inh: inactive; TIM10 inh: inactive; tim10-1 inh: inactive; tim23-1 inh: inactive

Results for COCC1CCN(Cc2nc(-c3cccs3)no2)C1 (stereo not given) ?
PfHsp90 yeast 2: inactive; NALP1 yeast inh: inactive; SKKanGAS inh: inactive; TIM10 inh: inactive; tim10-1 inh: inactive; tim23-1 inh: inactive

Results for CCOc1cc2nc3c4ccccc4n(C)c3nc2cc1OCC ?
PfHsp90 yeast 2: inactive; NALP1 yeast inh: inactive; SKKanGAS inh: inactive; TIM10 inh: inactive; tim10-1 inh: 47; tim23-1 inh: inactive; tim10-1 confirm: inactive

Results for CCc1cc(-c2n[nH]c(=S)n2-c2cccc(C)c2)cs1 ?
PfHsp90 yeast 2: inactive; NALP1 yeast inh: inactive; SKKanGAS inh: inactive; TIM10 inh: inactive; tim10-1 inh: 43; tim23-1 inh: inactive; tim10-1 confirm: 30

How did Cn1c(N2CCC(C(N)=O)CC2)nc2c1c(=O)n(Cc1ccc(Cl)cc1)c(=O)n2C do in these assays?
PfHsp90 yeast 2: inactive; NALP1 yeast inh: inactive; SKKanGAS inh: inactive; TIM10 inh: inactive; tim10-1 inh: inactive; tim23-1 inh: inactive

What do the screens show for `COc1ccc(C(=O)Cn2c(C(C)=O)nc3ccccc32)cc1`?
PfHsp90 yeast 2: inactive

Results for COc1ccc(CCNC(C)C(=O)Nc2ccc(S(N)(=O)=O)cc2)cc1 (stereo not given) ?
PfHsp90 yeast 2: inactive; NALP1 yeast inh: inactive; SKKanGAS inh: inactive; TIM10 inh: inactive; tim10-1 inh: inactive; tim23-1 inh: inactive

What do the screens show for `N#Cc1ccccc1NC(=O)CSc1nnc(-c2ccccc2O)n1-c1ccccc1`?
NALP1 yeast inh: inactive; SKKanGAS inh: inactive; TIM10 inh: inactive; tim10-1 inh: 42; tim23-1 inh: inactive; tim10-1 confirm: inactive

How did Cc1cccc(C)c1OCC(=O)Nc1c(C)nn(C)c1C do in these assays?
PfHsp90 yeast 2: inactive; NALP1 yeast inh: inactive; SKKanGAS inh: inactive; TIM10 inh: inactive; tim10-1 inh: inactive; tim23-1 inh: inactive

What do the screens show for `Nc1[nH]nc2nc(NCc3ccccc3)c3c(c12)CCN(Cc1ccccc1)C3`?
PfHsp90 yeast 2: inactive; NALP1 yeast inh: inactive; SKKanGAS inh: inactive; TIM10 inh: inactive; tim10-1 inh: inactive; tim23-1 inh: inactive

How did O=C(N/N=C/c1ccc2c(c1)OCO2)c1cc2ccccc2o1 do in these assays?
PfHsp90 yeast 2: inactive; NALP1 yeast inh: inactive; SKKanGAS inh: inactive; TIM10 inh: inactive; tim10-1 inh: inactive; tim23-1 inh: inactive

What do the screens show for `COc1ccc(N2CCN(Cc3cc(=O)c(OCC(=O)NC4CCCC4)co3)CC2)cc1`?
PfHsp90 yeast 2: inactive; SKKanGAS inh: inactive; TIM10 inh: inactive; tim10-1 inh: inactive; tim23-1 inh: inactive

How did CCOC(=O)c1c(-c2ccc(-c3ccccc3)cc2)csc1NC(=O)CNCCN(C)C do in these assays?
PfHsp90 yeast 2: inactive; NALP1 yeast inh: inactive; SKKanGAS inh: 112; TIM10 inh: inactive; tim10-1 inh: 43; tim23-1 inh: inactive; tim10-1 confirm: inactive

What do the screens show for `CN(C)S(=O)(=O)c1cccc(-c2cn3cc(Cl)ccc3n2)c1`?
PfHsp90 yeast 2: inactive; NALP1 yeast inh: inactive; SKKanGAS inh: inactive; TIM10 inh: inactive; tim10-1 inh: 45; tim23-1 inh: inactive; tim10-1 confirm: 34
